Bioassay records: PubChem BioAssay, National Center for Advancing Translational Sciences (NCATS)
Shown are actives, neighbours in structure and some others; about 0.4% of the full set was active somewhere.
GAA inhib: inhibitors of human lysosomal alpha-glucosidase. P10253. purified human GAA, 4-MU-alpha-glucoside fluorescence. Potency, µM (doses to about 76.9 µM), inactives show top-dose activity change, negative = inhibition, hits mostly inhibitors. 200,000 tested, 0.005% active;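 further: potency means the concentration at half of the fitted maximal effect; plate controls were uninhibited enzyme wells for no effect and no-enzyme background for full effect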
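Enzyme (4 nM final) mixed with compound (up to 77 uM), then 4-MU-alpha-D-pyranoside (400 uM final) added; 20 min at room temperature, pH 5.0. Reaction stopped at pH 10, fluorescence read, AC50 derived by Hill fit.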
aGlu spleen mod: inhibitors or activators of human alpha-glucosidase in spleen homogenate; P10253; human spleen homogenate, 4-MU-alpha-glucoside fluorescence; Potency, µM (top dose mostly 79.9 µM), for inactives: at the top dose activity change, negative = inhibition, hits mostly inhibitors; 240,000 tested, 0.006% active; AID 2112;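 further: potency means the concentration at half of the fitted maximal effect; 0% = enzyme with vehicle and -100% = no enzyme basal signal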
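AC50 values come from Hill-equation fits of concentration-response data, normalized to no-enzyme and full-activity controls. Enzyme source: 1 ug human spleen homogenate; 1 mM fluorogenic 4-MU glucoside, pH 5.0 citrate buffer, 37 C, 40 min.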
GAA glycogen: GAA glycogen-cleavage inhibition or activation; P10253; recombinant GAA, glycogen substrate, Amplex Red glucose oxidase fluorescence; Potency, µM (highest dose often 76.4 µM), inactives show top-dose activity change, negative = inhibition, usual class: inhibitors; 300,000 tested, 0.38% active;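 further: potency means the concentration at half of the fitted maximal effect; 0% = full enzyme reaction and -100% = no-enzyme basal signal; the screen sought inhibitors and activators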
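Recombinant human enzyme (4 nM); glycogen substrate; 37 C, 40 min, pH 5.0. Readout: coupled glucose oxidase/Amplex Red fluorescence.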
GLA inh pH 4.5: inhibitors of human alpha-galactosidase A at pH 4.5; purified enzyme, 4-MU-alpha-Gal fluorescence, pH 4.5; activity change, negative = inhibition, % at 105 µM; 230,000 tested, under 10 active; AID 1467;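 further: 0% = full activity with enzyme and -100% = basal without enzyme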
aGal spleen mod: inhibits or activates alpha-galactosidase in human spleen homogenate; P06280; human spleen homogenate, 4MU-alpha-Gal fluorescence, 40 min; Potency, µM (titrated, usually from 80 µM), for inactives: top-dose activity change, negative = inhibition, most hits filed as inhibitors; 240,000 tested, 0.008% active;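 further: potency means the concentration at half of the fitted maximal effect; 0% = enzyme with vehicle and -100% = no enzyme basal signal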
Target sequence (P06280 32-429 limits assumed): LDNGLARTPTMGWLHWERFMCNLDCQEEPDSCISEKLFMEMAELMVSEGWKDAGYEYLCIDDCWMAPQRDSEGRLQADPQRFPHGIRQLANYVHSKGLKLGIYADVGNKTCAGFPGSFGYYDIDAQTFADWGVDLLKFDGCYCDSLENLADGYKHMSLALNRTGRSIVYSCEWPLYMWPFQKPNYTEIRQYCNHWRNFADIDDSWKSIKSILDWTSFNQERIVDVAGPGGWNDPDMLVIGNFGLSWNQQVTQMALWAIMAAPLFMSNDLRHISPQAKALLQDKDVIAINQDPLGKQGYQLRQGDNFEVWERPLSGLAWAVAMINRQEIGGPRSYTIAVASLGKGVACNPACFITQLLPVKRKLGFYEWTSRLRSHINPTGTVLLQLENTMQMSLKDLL
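Fluorogenic readout (Ex 365/Em 440 nm) of 4-methylumbelliferone released from 1 mM 4-MU-alpha-galactoside by spleen homogenate, 40 min at 37C, pH 5.0. Data normalized to no-enzyme and enzyme controls; Hill-equation AC50 from compound titrations.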
An asterisk follows results filed as active; ? = inconclusive; . = no result given; [ ] = another dose, or the depositor's remark. The call rests on the fitted dose curve; in most records, active means well fitted curve in the direction sought with a large enough effect; inconclusive means small, poorly fitted or top-dose-only effect, or another doubt; inactive means no such curve, though single readings can be large; an effect the other way counts as inactive or inconclusive.

SMILES	GAA inhib	aGlu spleen mod	GAA glycogen	GLA inh pH 4.5	aGal spleen mod
C/C(CC(=O)Nc1ccc(Cl)cc1Cl)=N\NC(=O)c1ccncc1	.	2.1%	-22.8%	-11.0	0.4%
O=C(/C=C/Nc1ccccc1)c1ccccc1	1.4%	2.6%	9.1%	1.4	1.1%
O=C(CN1CCOc2ccccc21)NCc1ccco1	7.3%[15.4 µM]	4.6%	1.0%	2.0	12.5%
OCCN1CCN(c2ncnc3sc4c(c23)CCCC4)CC1	.	.	-11.7%[76.3 µM]	.	.
CN(C)c1ccc(N/C=C/C(=O)c2ccccc2)cc1	-13.5%	4.8%	14.1µM*	3.4	-14.3%
Oc1ccc(-c2csc(-c3cccnc3)n2)c(O)c1	1.1%	4.7%	-10.2%	0.0	4.1%
COc1ccc(C(OCCN2CCC[C@H](C(=O)O)C2)(c2ccc(OC)cc2)c2ccc(OC)cc2)cc1	.	-6.2%	.	.	-5.5%
NC12CCc3c(no[n+]3[O-])C1(O)CC(c1ccccc1)=[N+]2[O-] (stereo not given)	-4.9%	-7.6%	-2.2%	-1.7	-6.1%
Oc1ccc(N2CCN(C(c3cccs3)c3nnnn3CCc3ccccc3)CC2)cc1 (stereo not given)	-4.6%	-2.9%	28µM*	-1.8	-2.3%
Cc1ccc(-c2nc3ncccn3c2NC2CCCC2)o1	5.3%	-3.1%	14µM*	-6.5	5.7%
CCOc1cc(C2C3=C(CCCC3=O)NC3=C2C(=O)CCC3)cc(Cl)c1O	-4.5%	-12.2%	35.5µM*	-3.6	-7.0%
O=C1OCC(CO)(CO)N=C1NNc1cc(Cl)ccc1Cl	-10.0%	-4.9%	8.91µM*	0.3	1.4%
CCOC(=O)c1ccc(N2C(=O)CC(Nc3ccc(O)cc3)C2=O)cc1 (stereo not given)	.	-6.0%	10µM*	7.3	-4.1%
CCCc1cc(=O)[nH]c(Nc2cccc(Cl)c2Cl)n1	.	.	-7.8%[76.3 µM]	.	.
O=C(CN1CC(=O)Oc2ccccc21)NCc1ccco1	-6.7%	-4.5%	7.03µM*	-2.6	-13.0%
CC(C)C[C@H](NC(=O)[C@H](Cc1cnc[nH]1)NC(=O)[C@@H](N)Cc1cnc[nH]1)C(=O)NCC(=O)NCC(=O)N[C@@H](C)C(=O)N[C@@H](CCCCN)C(=O)N[C@@H](CCC(N)=O)C(=O)N[C@@H](C)C(=O)NCC(=O)N[C@@H](CC(=O)O)C(=O)N[C@H](C(=O)O)C(C)C	.	-2.0%	.	.	-8.9%
O=S(=O)(N/N=C\c1ccc(-c2ccccc2Cl)o1)c1ccccc1	5.9%	3.7%	24.9µM*	0.3	4.7%
CN(C(=O)N1CCN(S(=O)(=O)c2ccccc2)CC1)c1ccccc1	35.5µM*	-0.7%	-14.8%	-29.7	1.9%
C/C(CC(=O)Nc1ccc(Cl)c(Cl)c1)=N\NC(N)=S	-11.6%	-9.6%	7.94µM*	1.1	3.5%
CCCn1c(CNc2ccccc2O)nc2ccccc21	-8.8%	-2.8%	12.5µM*	-10.1	1.4%
CNC(=O)c1c(NC(=O)c2ccco2)sc2c1CCCC2	.	.	-1.4%[76.3 µM]	.	.
CC(C)(C)c1ccc(O)c(N)c1	-2.0%	-5.5%	?	0.3	-3.3%
Brc1ccc(-c2nc3ncccn3c2NC2CCCCC2)o1	-8.3%	5.3%	25.1µM*	6.6	4.1%
COc1ccc(Cn2nnnc2C(c2cccs2)N2CCN(c3ccccc3)CC2)cc1 (stereo not given)	-5.7%	-3.7%	0.4%	-3.6	-1.5%
NC(=O)c1ccc2nc(-c3ccc(Oc4ccc(Cl)cc4)cc3)[nH]c2c1	.	-1.7%	.	.	-7.7%
SMILES	GAA inhib	aGlu spleen mod	GAA glycogen	GLA inh pH 4.5	aGal spleen mod
CCCn1cnc2cc(NCc3cccc(OC)c3O)ccc21	-3.5%	-2.4%	17.6µM*	-0.6	1.6%
COc1ccc(/C=N/N=C(\N)c2nonc2N)cc1OC	-10.7%	-6.6%	-20.7%	-6.1	12.7%
COC(=O)c1ccccc1S(=O)(=O)N1CCc2nc(COc3ccccc3)c3c(c2C1)CO[C@@H](C)C3	.	-0.7%[17.4 µM]	.	-10.1	-3.7%[17.5 µM]
C/C(CC(=O)Nc1ccc(Cl)cc1C(F)(F)F)=N\NC(N)=S	.	3.9%	?	-3.1	6.8%
Cc1ccc(Nc2nc(-c3c(C)nc4ccccn34)cs2)cc1	-7.2%	5.6%	28.2µM*	-7.3	8.7%
COc1ccc(-n2nnnc2SCC(=O)c2ccc(O)c(O)c2)cc1	-10.0%	-5.3%	8.84µM*	-3.6	-1.6%
CCC(=O)OC1(C)C(=O)C=C2C=C(CCCNC(=O)OC(C)(C)C)OC=C2C1=O (stereo not given)	.	3.4%	.	-0.4	-9.6%
O=S1(=O)N=C(Oc2cccc3ccccc23)c2ccccc21	-0.8%	4.4%	25.1µM*	-2.9	-0.5%
COCCCNc1nc2c([nH]1)c(=O)[nH]c(=O)n2C	-3.9%	-3.5%	?	.	3.0%
O[N+]1=CC=CCC1=S.On1ccccc1=S.[Zn]	.	-3.1%	.	0.9	-4.7%
Oc1ccc(-c2nc3ncccn3c2Nc2ccc3c(c2)OCO3)cc1	4.9%	-5.9%	24.9µM*	-5.6	-8.1%
C/C=C\C1=C(CO)C(=O)[C@@H]2OC2C1=O (stereo not given in full)	.	-2.5%[17.4 µM]	.	.	-17.7%[17.5 µM]
Cc1ccc(NC(=S)NNC(=O)c2cn(C)nc2C)cc1	-2.7%	1.6%	28µM*	-0.7	-11.5%
Cc1ccc(Nc2nc(-c3c(C)nc4ncccn34)cs2)cc1	4.3%	-4.9%	?	-6.2	-3.2%
O=C(/C=C/c1ccc(O)c(O)c1)OC1C(O)CC(OC(=O)/C=C/c2ccc(O)c(O)c2)(C(=O)O)CC1O (stereo not given)	-9.8%	-2.0%	1.76µM*	-13.5	-12.3%
Oc1ccc(Nc2nc(-c3ccc4ccccc4c3)cs2)cc1	?	10.2%	5.62µM*	1.7	10.2%
COc1cc(/C=N/NC(=S)NCCN2CCOCC2)ccc1O	9.2%	-0.4%	25.1µM*	1.6	12.2%
Brc1ccc2nc(-c3ccncc3)c(NC3CCCC3)n2c1	-14.0%	1.9%	9.92µM*	?	6.5%
COc1cccc(-n2sc3c(c2=S)-c2cc(OC)ccc2NC3(C)C)c1	-7.9%	-6.3%	39.8µM*	-6.7	-5.6%
CC(C)(C)/C(O)=C/c1nc2cc(Cl)ccc2oc1=O	.	3.2%	3.16µM*	-5.5	4.8%
COc1ccc(OC)c(NC(=O)Nc2ccccc2C)c1	?	3.4%	2.2%	-0.2	3.7%
CSCC[C@H](NC(=O)[C@H](CC(C)C)NC(=O)[C@H](CO)NC(=O)[C@H](CCC(=O)O)NC(=O)[C@H](CC(C)C)NC(=O)[C@H](Cc1ccc(O)cc1)NC(=O)[C@H](CCCCN)NC(=O)[C@H](CCCCN)NC(=O)[C@H](C)NC(=O)[C@H](CO)NC(=O)[C@H](CC(C)C)NC(=O)[C@H](CCC(N)=O)NC(=O)CNC(=O)[C@H](CC(C)C)NC(=O)[C@H](CC(C)C)NC(=O)[C@H](CCCCN)NC(=O)[C@H](CO)NC(=O)[C@H](Cc1ccccc1)NC(=O)[C@H](CC(=O)O)NC(=O)[C@H](CO)NC(=O)[C@@H](NC(=O)[C@H](Cc1ccccc1)NC(=O)[C@@H](NC(=O)CNC(=O)[C@H](CC(=O)O)NC(=O)[C@H](C)NC(=O)[C@@H](N)Cc1cnc[nH]1)C(C)C)[C@@H](C)O)C(N)=O	.	-0.8%	.	.	5.0%
S=C(NCc1ccco1)N/N=C/c1ccc(Cl)cc1	-2.0%	-12.2%	10.7%	2.8	-9.4%
O=C(N/N=C/c1ccncc1)c1nc(-c2ccccc2)n2c1CCCCC2	-5.6%	1.4%	-1.2%	-5.0	5.0%
Cn1c(SCC(=O)c2ccc(O)c(O)c2)nnc1-c1ccccc1	.	.	1.78µM*	.	.
O=C1OCC(CO)(CO)N=C1NNc1ccccc1[N+](=O)[O-]	.	-14.9%	?	-1.5	-4.1%
O=C(NCCc1c[nH]c2ccccc12)c1ccccc1O	.	-7.5%	.	.	-9.3%
Oc1ccc(/C=N/NC(=S)NCc2ccco2)cc1	-1.6%	-3.0%	28.2µM*	1.6	-3.4%
Cc1cc(=O)[nH]c2ccc(S(=O)(=O)Nc3ccccc3)cc12	.	.	-0.1%[76.3 µM]	.	.
CCN=c1scc(C)n1/N=C/c1ccc(O)c(O)c1O	-8.9%	-15.6%	15.8µM*	-19.6	-5.5%
